# Measurements reported in PubChem BioAssay (EPA / NIEHS).
# Some compounds were tested as several samples or in several runs, with calls that do not always agree. Activity calls are given as the source filed them. How the source made its calls: active means hit-call score of the fitted dose curve at least 0.9, where 1 is the maximum; inactive means score below 0.9.
# Assay: ATG_CRE_CIS: Attagene CIS-FACTORIAL HepG2 Assay for human cAMP Responsive Element (CRE) binding protein 3 (AID 2282926)
# Conditions: HepG2 CRE cis-reporter, Attagene multiplexed mRNA; actives raise or lower the signal
# Experimental: ATG_CIS is a cell-based, multiplexed-readout assay that uses HepG2, a human liver cell line, with measurements taken at 24 hours after chemical dosing in a 24-well plate.ATG_CRE_CIS is one of 52 assay component(s) measured or calculated from the ATG_CIS assay. It is designed to make measurements of mRNA induction, a form of inducible reporter, as detected with fluorescence intensity signals by Reverse transcription polymerase chain reaction (RT-PCR) and Capillary electrophoresis technology.Data from the assay component ATG_CRE_CIS was analyzed into 1 assay endpoint. This assay endpoint, ATG_CRE_CIS, was analyzed with bidirectional fitting relative to DMSO as the negative control and baseline of activity. Using a type of inducible reporter, measures of mRNA for gain or loss-of-signal activity can be used to understand the reporter gene at the transcription factor-level as they relate to the gene CREB3. Furthermore, this assay endpoint can be referred to as a primary readout, because this assay has produced multiple assay endpoints where this one serves a reporter gene function. To generalize the intended target to other relatable targets, this assay endpoint is annotated to the dna binding intended target family, where the subfamily is basic leucine zipper.
# Human liver HepG2 cells are transiently transfected with multiple reporter transcription units (MRTUs) in 6-well plates using FuGene 6 reagent (Roche; 3 ml FuGene/1 mg DNA). The MRTU constructs are regulated by a cis-regulating element (promoter). […] A major difference between the CIS and TRANS system is that in CIS activities of endogenous TFs are measured, whereas the TRANS assay evaluates changes in activities of exogenous, chimeric NR-Gal4 proteins. […] At the end of 24 hour incubation, total RNA was isolated using TriZol reagent (Invitrogen). The isolated RNA is then reverse-transcribed using oligo(dT) primer and Mo-MLV reverse transcriptase (Invitrogen) with DNAse I (Ambion) treatment for 30 min. The one-tenth of the produced cDNA was amplified by PCR using Taq DNA polymerase (Invitrogen) and two reporter sequence-specific primers. The PCR products were fluorescently labeled by primer extension with 6-arboxyfluorescein (6-FAM) 5'-labeled reporter sequence-specific primer (2 min at 95 C, 20 s at 68 C and 10 min at 72 C) and these products were digested with 5U of HpaI (New England Biolabs) for 2h at 37 C. The fragments were purified using Qiaquick PCR columns (Qiagen), analyzed on an ABI 3130xL genetic analyzer (Applied Biosystems) with peak positions identified by using a set of X-rhodamine (ROX)-labeled MapMarker1000 molecular weight standards (BioVentures). The raw capillary electrophoresis data was processed using Attagraph software (Attagene).
Compound,outcome,AC50
FC1(F)C=CC(F)(F)C1(F)F,inactive,–
CC(=O)CC(C)C,inactive,–
CC(C)(C)c1ccc(CCC=O)cc1,inactive,–
CCC1CO1 (stereo not given),inactive,–
Cc1ccc(C)c(S(=O)(=O)O)c1,inactive,–
C=Cc1ccc(O)c(OC)c1,inactive,–
CC(C)(C)C1CCCCC1O (stereo not given),inactive,–
Oc1cccc2c(O)cccc12,inactive,–
Cc1ccc2ccc3ccc(C)cc3c2c1,inactive,–
NCc1cccc(CN)c1,inactive,–
CC(C)c1c(C(=O)Nc2ccccc2)c(-c2ccccc2)c(-c2ccc(F)cc2)n1CC[C@@H](O)C[C@@H](O)CC(=O)O,inactive,–
NNc1nc(-c2ccc([N+](=O)[O-])cc2)cs1,inactive,–
COC1=CC(=O)C[C@@H](C)[C@]12Oc1c(Cl)c(OC)cc(OC)c1C2=O,–,130 µM (active)
CCc1ccccc1O,inactive,–
CCCCC=O,inactive,–
CCCCc1oc2ccccc2c1C(=O)c1cc(I)c(OCCN(CC)CC)c(I)c1,–,20.9 µM (active)
Cc1ccc(S(=O)(=O)O)cc1,inactive,–
CCC(C)c1nccnc1OC (stereo not given),inactive,–
CCC(=O)C=Cc1ccc(OC)cc1,inactive,–
COc1cc(OC)nc(NC(=O)NS(=O)(=O)Nc2ccccc2C(=O)N(C)C)n1,inactive,–

Compound,outcome,AC50
CCCCc1ccc2ccccc2c1S(=O)(=O)O,inactive,–
COC(=O)C(F)(F)C(F)(F)C(F)(F)F,inactive,–
FC(F)(F)C(F)(F)C(F)(F)C(F)(F)I,inactive,–
CC1=NN(c2ccccc2)C(=O)C1,inactive,–
O=C(O)C(=O)O,inactive,–
CCCCCCCCCCCC[N+](C)(C)CCCCCCCCCCCC,inactive,–
CCCCCCC(C)(C)C(=O)O,inactive,–
O=C(NO)c1ccccc1,inactive,8.57 µM (active)
O=C(O)CCC(F)(F)C(F)(F)C(F)(F)C(F)(F)C(F)(F)F,inactive,–
COc1cccc(O)c1,inactive,–
C/C=C/C(=O)C1=C(C)CCCC1(C)C,–,34.4 µM (active)
CCCCCCCCCCCCCC[n+]1ccccc1,inactive,–
O=C(O)CCC(F)(F)C(F)(F)C(F)(F)C(F)(F)C(F)(F)C(F)(F)F,inactive,–
O=P(O)(O)CCC(F)(F)C(F)(F)C(F)(F)C(F)(F)C(F)(F)C(F)(F)F,inactive,–
Clc1ccc(Nc2nnc(Cc3ccncc3)c3ccccc23)cc1,inactive,–
CCC(C)c1ccccc1O (stereo not given),inactive,–
O=P(O)(O)CCC(F)(F)C(F)(F)C(F)(F)C(F)(F)C(F)(F)C(F)(F)C(F)(F)C(F)(F)F,inactive,–
C=CC(=C)CC/C=C(\C)CCC=C(C)C,inactive,–
COCN(COC)c1nc(N(COC)COC)nc(N(COC)COC)n1,inactive,–
